This note sets out measurements from PubChem BioAssay AID1984 (Sanford-Burnham Center for Chemical Genomics, 2009).

The campaign covered roughly 290,000 compounds. About 35 (0.01%) were called active. The list comes from a sample in which actives are over-represented; it also holds similar structures and randomly drawn compounds. Unmarked numbers belong to inactive results.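 The calls were made as follows: active = EGFP signal decrease of at least 30% at 10 µM or well 3 SD below plate mean, unless failing retest; inactive = the rest, including hits failing retest or dose response.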

p/CIP-EGFP fusion (nuclear receptor coactivator 3, mouse), sequence (Q05BA5 1-1403): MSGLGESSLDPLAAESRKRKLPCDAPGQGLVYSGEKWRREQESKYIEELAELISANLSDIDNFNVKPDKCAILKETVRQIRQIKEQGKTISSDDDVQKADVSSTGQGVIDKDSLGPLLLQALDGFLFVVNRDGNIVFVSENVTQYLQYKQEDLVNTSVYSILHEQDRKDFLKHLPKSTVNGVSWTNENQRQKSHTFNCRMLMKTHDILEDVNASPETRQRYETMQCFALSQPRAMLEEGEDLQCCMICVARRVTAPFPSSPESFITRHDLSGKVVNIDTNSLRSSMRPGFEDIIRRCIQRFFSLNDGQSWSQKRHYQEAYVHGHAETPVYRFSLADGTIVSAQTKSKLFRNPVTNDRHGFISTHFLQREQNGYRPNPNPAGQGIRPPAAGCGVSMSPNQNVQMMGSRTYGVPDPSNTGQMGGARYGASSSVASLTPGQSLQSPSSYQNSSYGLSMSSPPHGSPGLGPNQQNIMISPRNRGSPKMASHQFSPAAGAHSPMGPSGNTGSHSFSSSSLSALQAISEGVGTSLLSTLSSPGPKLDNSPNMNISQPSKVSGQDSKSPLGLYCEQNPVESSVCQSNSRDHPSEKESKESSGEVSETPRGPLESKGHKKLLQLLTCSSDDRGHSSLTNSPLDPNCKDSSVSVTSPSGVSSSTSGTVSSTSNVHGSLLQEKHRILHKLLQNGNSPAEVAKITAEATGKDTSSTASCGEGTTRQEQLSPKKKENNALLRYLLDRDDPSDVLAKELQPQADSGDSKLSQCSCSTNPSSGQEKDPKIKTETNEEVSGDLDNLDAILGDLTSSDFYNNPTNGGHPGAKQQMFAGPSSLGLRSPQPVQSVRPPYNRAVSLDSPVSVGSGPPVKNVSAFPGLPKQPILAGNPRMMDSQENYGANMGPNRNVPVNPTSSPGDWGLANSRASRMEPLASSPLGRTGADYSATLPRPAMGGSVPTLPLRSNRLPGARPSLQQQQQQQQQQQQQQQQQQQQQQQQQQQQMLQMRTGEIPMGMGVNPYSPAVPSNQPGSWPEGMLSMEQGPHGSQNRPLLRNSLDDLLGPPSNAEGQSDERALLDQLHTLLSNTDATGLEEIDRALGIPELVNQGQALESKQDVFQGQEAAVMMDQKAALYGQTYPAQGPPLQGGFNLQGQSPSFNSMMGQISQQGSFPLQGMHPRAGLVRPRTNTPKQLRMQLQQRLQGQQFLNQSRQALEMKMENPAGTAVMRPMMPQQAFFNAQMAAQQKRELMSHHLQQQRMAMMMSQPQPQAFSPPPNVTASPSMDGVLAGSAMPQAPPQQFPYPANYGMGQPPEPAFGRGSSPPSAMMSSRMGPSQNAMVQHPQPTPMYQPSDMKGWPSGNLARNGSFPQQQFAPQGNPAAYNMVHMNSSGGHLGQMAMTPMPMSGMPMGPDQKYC

This test has as its target p/CIP-EGFP fusion (nuclear receptor coactivator 3, mouse) (UniProt Q05BA5). Kind of test: compounds lowering mouse p/CIP (NCOA3) protein levels – fluorescence, F442A cells, EGFP fusion, primary screen (AID 1984). As to conditions: 16 h, at 10 µM, hits give high values.
Turning to `CC(NCCc1ccc(S(N)(=O)=O)cc1)C(=O)NCc1ccccc1` (stereo unspecified), the decrease of EGFP signal is -40%.
As to `O=S(=O)(NC1CC2CCC1C2)c1ccc(Cl)cc1` (stereo unspecified), the decrease of EGFP signal is -15.4%.
Consider `COc1ccccc1NC(=S)N1CCN(c2ccc(F)cc2)CC1`, for which the decrease of EGFP signal is -2%.
As to `CCCOc1ccc(Cc2c(O)nc(N)[nH]c2=O)cc1C`, the decrease of EGFP signal is -10.4%.
With `CC1(C)CCSC(/C=C/c2ccccc2)=N1`, the decrease of EGFP signal is -5.5%.
Turning to `CSc1ccc(/C=C/C(=O)NC23CC4CC(CC(C4)C2)C3)cc1`, the decrease of EGFP signal is 0.4%.
For `COCc1c(C(=O)N/N=C(\C)c2ccncc2)nnn1-c1nonc1N`, the decrease of EGFP signal is 1.8%.
Take `O=S(=O)([N-]c1nc2ccccc2nc1-[n+]1ccc(Cc2ccccc2)cc1)c1ccc(Br)s1`: the decrease of EGFP signal is -27.8%.
For `CCCc1cc(C(=O)N2CCCC(CO)(CCCc3ccccc3)C2)n(C)n1` (stereo unspecified), the decrease of EGFP signal was -7.2%.
With `COc1ccc2[nH]c(C(=O)N/N=C/c3cc(OC)c(OC)c(OC)c3)cc2c1`, the decrease of EGFP signal was -8.7%.
The value for `Cc1ccc(NS(=O)(=O)c2cc3c(cc2C)NC(=O)CO3)cc1` was -4.5%.
Then `CCOCCc1nn2c(=O)cc(CSCC(=O)Nc3cccc(C)c3C)nc2s1`, with 4.4%.
Turning to `COc1ccc(N2CCC(N3CCN(C)C(CCO)C3)CC2)cc1` (stereo unspecified), the decrease of EGFP signal is 13.5%.
Take `O=C(NCc1ccccc1)C(c1cccnc1)N(C(=O)c1csnn1)c1ccc(F)cc1` (stereo unspecified): the decrease of EGFP signal was -5.9%.
`Cc1cc2c(=O)n(CC(=O)NCC(=O)Nc3ccc(C(C)C)cc3)cnc2s1`: the decrease of EGFP signal is 3.7%.
On to `COC(=O)c1sc(-c2ccc(C(C)(C)C)cc2)cc1NC(=O)/C=C/C(=O)O`, for which the decrease of EGFP signal was -12.7%.
For the compound `O=C(O)/C=C/C(=O)NNc1ccc([N+](=O)[O-])cc1`, the decrease of EGFP signal is -13%.
Consider `Nc1nc(Nc2ccccc2F)nc(NC2CCCCC2)c1[N+](=O)[O-]`, for which the decrease of EGFP signal was -4.1%.
For `COc1ccc(CN2CCN(Cc3ccc(OC)c(OC)c3OC)CC2)cc1`, the decrease of EGFP signal was -4.7%.
For the compound `C=CCSc1nnc(N2C(=O)C(O)=C(C(=O)c3ccco3)C2c2ccc(F)cc2)s1` (stereo unspecified), the decrease of EGFP signal was -15.4%.
Turning to `Cc1ccc(CNC(=O)CCC(=O)N2CC(C)Sc3ccccc32)cc1` (stereo unspecified), the decrease of EGFP signal was -1.6%.
Regarding `CC(C)CC(O)C1CCN(C(=O)CCc2nnc(-c3ccc4c(c3)OCO4)o2)CC1` (stereo unspecified), the decrease of EGFP signal is -14.9%.
On to `O=C(c1ccc2nc(N3CCOCC3)sc2c1)N1CCN(c2ccc(Cl)cc2)CC1`, for which the decrease of EGFP signal is -11.7%.
Then `COc1ccc(C(C(=O)NCC2CCCO2)N(C(=O)Cn2nnc3ccccc32)c2ccc(NC(C)=O)cc2)cc1OC` (stereo unspecified), with -4.9%; and `O=C(c1cc(COc2ccc(F)cc2F)on1)N1CCOCC1`, with -0.2%.
On to `O=C(NCc1ccco1)/C(=C/c1cccc([N+](=O)[O-])c1)NC(=O)c1ccco1`, for which the decrease of EGFP signal is 1%.
Then `Cc1ccccc1N1CCN(C2CCCN(C(=O)c3ocnc3C)C2)CC1` (stereo unspecified), with -18.6%.
`COc1cc(/C=N/NC(=O)c2cccnc2)ccc1OC(=O)c1cccc(Br)c1`: the decrease of EGFP signal was -4.4%.
For `CS(=O)(=O)N(CC(=O)Nc1ccc(F)cc1)C1CCCCC1`, the decrease of EGFP signal is -0.5%.
Take `CC(C)CNC(=O)COC(=O)c1ccccc1OCC(=O)Nc1ccc(Br)cc1`: the decrease of EGFP signal is -13.9%.
In the case of `Cc1c(C(=O)NCCN(C)C)oc2ccc(S(=O)(=O)N3CCCC3)cc12`, the decrease of EGFP signal was -12.5%.
For `O=C(Nc1ccc(C(=O)O)cc1)/C(=C\c1ccccc1)NC(=O)c1ccc(Br)cc1`, the decrease of EGFP signal is -17.7%.
For `Cc1c(Cl)c([N+](=O)[O-])nn1CC(=O)NCCCN1CCOCC1`, the decrease of EGFP signal is 5.3%.
In the case of `COc1cc(/C=C2\C(=N)N3N=C(CC(=O)N4CCOCC4)SC3=NC2=O)cc(OC)c1OC`, the decrease of EGFP signal is -17%.
Consider `O=C(NC(=S)Nc1ccc2oc(=O)ccc2c1)c1ccc(-c2cccc(Cl)c2Cl)o1`, for which the decrease of EGFP signal is -4.3%.
Take `CN(C)CCN(Cc1ccccc1)S(=O)(=O)c1csc(C(N)=O)c1`: the decrease of EGFP signal was 15.1%.
Consider `COC(=O)C1CCCCN1C(=O)c1ccc(OC2CCN(C(C)=O)CC2)c(OC)c1` (stereo unspecified), for which the decrease of EGFP signal was 0.9%.
Consider `O=C(Cc1ccccc1Cl)N1CCOCC1`, for which the decrease of EGFP signal is -2.9%.
Turning to `Cc1c2cnn(CC(=O)NCCCN3CC(C)CC(C)C3)c(=O)c2c(C)n1Cc1ccc(Cl)cc1` (stereo unspecified), the decrease of EGFP signal was 0.5%.
Consider `CCCC[C@H]1COCCS(=O)(=O)N1Cc1cccc(Cl)c1`, for which the decrease of EGFP signal is -5.5%.
With `O=C1COc2ccc(S(=O)(=O)NCCc3ccc(Cl)cc3)cc2N1`, the decrease of EGFP signal was 8.8%.
Then `Cc1cc(NC(=O)c2ccco2)c(=O)n(Cc2c(F)cccc2Cl)c1`, with -5.8%.
For the compound `Cc1cc(S(=O)(=O)Nc2ccc(C(=O)NCC(c3ccco3)N3CCCC3)cc2)ccc1F` (stereo unspecified), the decrease of EGFP signal is -3%.
Consider `COc1ccc(CCNc2ncnc3c2nnn3Cc2ccccc2)cc1`, for which the decrease of EGFP signal was -4%.
Regarding `COc1ccc(Cc2nnc(N/N=C/c3ccccc3O)[nH]c2=O)cc1OC`, the decrease of EGFP signal was -4%.
Turning to `O=C(NNC1=C(C(=O)C(F)(F)F)CCC1)c1ccncc1`, the decrease of EGFP signal was -15.9%.
Then `Cc1ccnc(N2C(=O)c3ccc([N+](=O)[O-])cc3C2=O)c1`, with -1.5%; and `COc1ccc2c(C(=O)c3ccc(C)cc3)n(CCC(N)=O)[n+]([O-])c2c1`, with -5.8%; and `CC(C)C(C(=O)NCc1ccco1)N(CC1CCCO1)C(=O)CNS(=O)(=O)c1ccc(F)cc1` (stereo unspecified), with -1.5%.
For `Cc1cccc(NC(=O)NC2(C)CCS(=O)(=O)C2)c1` (stereo unspecified), the decrease of EGFP signal was -6.6%.
For `O=C(O)C1CCCN1S(=O)(=O)c1ccc(Br)cc1` (stereo unspecified), the decrease of EGFP signal is -0.2%.
On to `Cc1ccc(C)c(N2CCN(S(=O)(=O)c3c(C)[nH]c(C)c3C(=O)N3CCCC3)CC2)c1`, for which the decrease of EGFP signal was 3.6%.
Turning to `O=C(NCc1ccncc1)C1CCCN(S(=O)(=O)c2ccc(Br)cc2)C1` (stereo unspecified), the decrease of EGFP signal was -8.8%.
Consider `COc1ccc(NS(=O)(=O)c2cccc3nsnc23)cc1Cl`, for which the decrease of EGFP signal was -11.8%.
In the case of `COc1ccc(C(=O)C2CCCN(C(=O)c3cc4nc(C)cc(C)n4n3)C2)cc1F` (stereo unspecified), the decrease of EGFP signal is -9.2%.
In the case of `CCn1c(SCC(=O)NC2CC2)nnc1-c1ccccn1`, the decrease of EGFP signal was 0.1%.
Then `Cc1nc2cc(C(F)(F)F)ccc2n1CCNc1nc(-c2cc(Cl)c(N)c(Cl)c2)cs1`, with -2.4%; and `COc1ccc(NC2CCCN(C(=O)c3ccncc3)C2)cc1` (stereo unspecified), with -13.8%; and `CCOC(=O)C1CCN(Cc2nnc(-c3cccc(Br)c3)o2)CC1`, with -16.9%.
As for `C=CCNC(=O)c1ccc2c3n(nc2c1)-c1ccc(C)cc1CO3`, the decrease of EGFP signal is -3.3%.
Regarding `O=C(NCCCn1ccnc1)/C(=C\c1ccccc1F)NC(=O)c1ccccc1`, the decrease of EGFP signal is -21.2%.
As for `COc1ccc(N2CCN(C(=O)c3cccs3)CC2)cc1`, the decrease of EGFP signal was -8%.
In the case of `Cc1cc(S(=O)(=O)NC2CCCC2)ccc1-n1cnnn1`, the decrease of EGFP signal is -8.5%.
Consider `CCCCC(=O)Nc1c2c(nn1-c1ccc([N+](=O)[O-])cc1)CS(=O)(=O)C2`, for which the decrease of EGFP signal was -0.5%.
Then `NC(=O)CC(NC(=O)Cc1ccc(Br)cc1)c1ccc(NC2CC3CCC2C3)c([N+](=O)[O-])c1` (stereo unspecified), with 3.9%; and `CS(=O)(=O)c1ccccc1C(=O)Nc1ccc2sccc2c1`, with -7.2%; and `O=Cc1c(NCCCN2CCCC2=O)c2ccccc2[nH]c1=O`, with -1.8%.
As to `COc1cccc(NC(=O)NCCN2CCCCC2)c1`, the decrease of EGFP signal is -6.2%.
Turning to `Cc1cc(C)cc(OCC(=O)Nc2cc(NC(=O)COc3cc(C)cc(C)c3)cc(C(=O)O)c2)c1`, the decrease of EGFP signal was 13.4%.
As to `O=C(NCCc1ccccc1)c1ccc2c(c1)N(Cc1ccccc1)CCS2`, the decrease of EGFP signal was 5.5%.
Turning to `O=C(O)CCCCCNc1ncnc2ccc(Br)cc12`, the decrease of EGFP signal was -16.6%.
Then `COc1cccc(NC(=O)N2CCCC2C(=O)NC2CCCCC2)c1` (stereo unspecified), with -18.1%; and `COCCNC(=O)CSc1nc2sccc2c(=O)n1-c1ccccc1`, with -15.6%.
`CCCn1c(NC(=O)C23CC4CC(CC(O)(C4)C2)C3)nc2ccccc21`: the decrease of EGFP signal is 0.5%.
On to `O=C(O)CCCCCCCCc1cn(CN2C(=O)c3ccccc3C2=O)nn1`, for which the decrease of EGFP signal is -13.1%.
For `Cc1nc(-c2ccc(F)cc2)c(CC(=O)N2CCN(S(=O)(=O)c3ccc(F)cc3)CC2)s1`, the decrease of EGFP signal is 5.1%.
Consider `CCCCC(=O)Nc1nnc(S(=O)(=O)N(C)Cc2ccco2)s1`, for which the decrease of EGFP signal was 0.2%.
Then `COc1ccc(C(=O)C2CCCN(S(=O)(=O)c3cccc(C)c3)C2)c(C)c1` (stereo unspecified), with -15.7%; and `CCc1ccc(Oc2coc3cc(O)ccc3c2=O)cc1`, with -7.6%.
On to `CC(Oc1cc2oc(=O)c3c(c2cc1Cl)CCCC3)C(=O)NCc1ccncc1` (stereo unspecified), for which the decrease of EGFP signal is -2.1%.
With `Cc1ccc(C(CNC(=O)Nc2cccc(C)c2)N2CCN(C)CC2)cc1` (stereo unspecified), the decrease of EGFP signal was -22.3%.
In the case of `CNc1[nH]ncc1[N+](=O)[O-]`, the decrease of EGFP signal is 11.8%.
`COc1ccc(C(=O)NC(C)CCc2ccccc2)c(OC)c1` (stereo unspecified): the decrease of EGFP signal is -12.7%.
Then `CC1CCN(C(=O)c2ccccc2NC(=O)Cc2ccccc2)CC1`, with -1.7%; and `Cc1c(S(=O)(=O)N2CC(C)CC(C)C2)c(=O)n(C)c(=O)n1C` (stereo unspecified), with 4.7%.
The value for `Nc1nnc2c(C(F)(F)F)nc3ccccc3n12` was -5.5%; that for `COc1cccc(OCC(O)CNC(=O)c2oc3c(C)c(C)ccc3c2C)c1` (stereo unspecified) was -15.6%.
On to `O=C(C[n+]1cc(Br)cc2ccccc21)c1ccc(F)cc1`, for which the decrease of EGFP signal is -1.9%.
As to `COc1ccccc1CN1CCN(Cc2cc(OC)c(OC)cc2OC)CC1`, the decrease of EGFP signal is -13.1%.
As for `CC(=O)N1c2ccc(S(=O)(=O)N3CCCC(C(=O)NCc4ccc(Cl)cc4)C3)cc2CC1C` (stereo unspecified), the decrease of EGFP signal is -5.2%.
`CCCCn1c(N)c(N(CCOC)C(=O)c2oc3ccc(OC)cc3c2C)c(=O)[nH]c1=O`: the decrease of EGFP signal was 9.8%.
